# Reference: PubChem BioAssay
# Activity calls are given as the source filed them. Unless noted, the rule behind the calls is not given here.
# Experiments:
# [1] = compound effects on lung adenocarcinoma cell viability – A549, calcein-AM fluorescence, 48 h, basal, profiling panel (AID 1162); conditions: higher = more signal; note: test concentration not given here
# [2] = compound effects on differentiated 3T3-L1 adipocyte viability – cell-based, 3T3-L1 adipocytes, calcein-AM fluorescence, 48 h, basal, profiling panel (AID 1163); conditions: 3T3-L1 adipocytes viability, higher = more signal; note: test concentration not given here
# [3] = compound effects on hepatocellular carcinoma cell viability – HepG2, calcein-AM fluorescence, 48 h, basal, profiling panel (AID 1164); conditions: higher = more signal; note: test concentration not given here
# [4] = compound effects on multiple myeloma cell viability – MM1S, calcein-AM fluorescence, 48 h, basal, profiling panel (AID 1165); conditions: higher = more signal; note: test concentration not given here
# [5] = calcein-AM signal in unstimulated myeloma cells – cell-based, calcein-AM fluorescence, 48 h, PK04 Diversity Set, profiling panel (AID 1166); conditions: RPMI8226 myeloma viability, higher = more signal;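 note: cells grown under basal conditions without added stimulus; test concentration not given here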
# [6] = JC-1 mitochondrial signal, unstimulated HepG2 cells – cell-based, JC-1 fluorescence, 24 h, 100 nL compound, profiling panel (AID 1167); conditions: HepG2 mitochondrial potential, higher = more signal; note: test concentration not given here
# [7] = JC-1 mitochondrial signal, unstimulated adipocytes – cell-based, JC-1 fluorescence, 3T3-L1 adipocytes, 24 h, 100 nL compound, profiling panel (AID 1168); conditions: JC-1 mitochondrial fluorescence, higher = more signal, called active from +8 up or from −8 down; note: test concentration not given here
# [8] = JC-1 mitochondrial signal, unstimulated myeloma cells – cell-based, JC-1 fluorescence, RPMI8226, 24 h, 100 nL compound, profiling panel (AID 1169); conditions: JC-1 mitochondrial potential fluorescence, higher = more signal; note: test concentration not given here
# [9] = JC-1 mitochondrial signal, unstimulated MM1S myeloma – cell-based, JC-1 fluorescence, 24 h, 100 nL compound, profiling panel (AID 1170); conditions: MM1S mitochondrial potential, higher = more signal; note: test concentration not given here
# [10] = resazurin metabolic signal in A549 cells – cell-based, resazurin fluorescence, 24 h, PK04 Diversity Set, profiling panel (AID 1171); conditions: A549 viability, higher = more signal, called active from +8 up or from −8 down; note: test concentration not given here
# [11] = resazurin metabolic signal in HepG2 cells – cell-based, resazurin fluorescence, 24 h, PK04 Diversity Set, profiling panel (AID 1172); conditions: HepG2 viability, higher = more signal; note: test concentration not given here
# [12] = budding yeast growth changes without added modifier – OD600, strain BY4716, 24 h, basal condition, primary screen (AID 1173); conditions: S. cerevisiae BY4716 growth, OD600, 24 h; higher = more signal, called active from +8 up or from −8 down
# [13] = viability profiling in MM1S myeloma cells – cell-based, resazurin fluorescence, basal, 24 h, PK04 Diversity Set, profiling panel (AID 1174); conditions: higher = more signal, called active from +8 up or from −8 down; note: test concentration not given here
# [14] = target: Dihydroorotate dehydrogenase (quinone), mitochondrial (Plasmodium falciparum (isolate 3D7)) (UniProt Q08210); test: inhibition of P. falciparum DHODH – biochemical, C-terminal His tag, absorbance 600 nm, primary screen (AID 1175); conditions: PfDHODH enzyme, DCIP absorbance 600 nm; higher = more signal, called active from +8 up or from −8 down;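 note: recombinant parasite enzyme with a five histidine tag at its C terminus; test concentration not given here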
# [15] = inhibition of PAO1 biofilm formation – strain PAO1, LB-PBS medium, absorbance 600 nm, primary screen (AID 1176); note: test concentration not given here; conditions: P. aeruginosa PAO1 growth/biofilm, A600, 12 h; higher = more signal
# [16] = growth modulation of vineyard yeast isolate – strain RM11-1a, OD600, basal, 24 h, primary screen (AID 1177);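 note: cultures grown under basal conditions with no added stressor; test concentration not given here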; conditions: S. cerevisiae RM11-1a growth, OD600, 24 h; higher = more signal, called active from +8 up or from −8 down
# [17] = growth of efflux-deficient E. coli DRC39 – strain DRC39, OD650, 24 h, E. coli filamentation inducers, primary screen (AID 1178);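 note: growth measured as culture turbidity by optical density at 650 nm; test concentration not given here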; conditions: E. coli DRC39 acrAB, higher = more signal, called active from +8 up or from −8 down
# [18] = growth of efflux-deficient E. coli DRC39 – strain DRC39, OD650, 48 h, E. coli filamentation inducers, primary screen (AID 1179);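 note: screen aims at cell division blockers that make cells filament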; conditions: E. coli DRC39 delta-acrAB growth, higher = more signal, called active from +8 up or from −8 down
# [19] = viability profiling in RPMI8226 myeloma cells – cell-based, resazurin fluorescence, basal, 24 h, PK04 Diversity Set, profiling panel (AID 1180); conditions: higher = more signal;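 note: RPMI8826 multiple myeloma cell line at 5000 cells per well; test concentration not given here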
# [20] = target: E3 ubiquitin-protein ligase XIAP (Homo sapiens) (UniProt P98170); test: small molecules binding XIAP protein – biophysical, small-molecule microarray, fluorescence 635 nm, primary screen (AID 1181); conditions: higher = more signal;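 note: score merges 667 nm emission and signal to noise over triplicate slides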
# E3 ubiquitin-protein ligase XIAP (Homo sapiens), sequence (P98170 whole entry, looked up): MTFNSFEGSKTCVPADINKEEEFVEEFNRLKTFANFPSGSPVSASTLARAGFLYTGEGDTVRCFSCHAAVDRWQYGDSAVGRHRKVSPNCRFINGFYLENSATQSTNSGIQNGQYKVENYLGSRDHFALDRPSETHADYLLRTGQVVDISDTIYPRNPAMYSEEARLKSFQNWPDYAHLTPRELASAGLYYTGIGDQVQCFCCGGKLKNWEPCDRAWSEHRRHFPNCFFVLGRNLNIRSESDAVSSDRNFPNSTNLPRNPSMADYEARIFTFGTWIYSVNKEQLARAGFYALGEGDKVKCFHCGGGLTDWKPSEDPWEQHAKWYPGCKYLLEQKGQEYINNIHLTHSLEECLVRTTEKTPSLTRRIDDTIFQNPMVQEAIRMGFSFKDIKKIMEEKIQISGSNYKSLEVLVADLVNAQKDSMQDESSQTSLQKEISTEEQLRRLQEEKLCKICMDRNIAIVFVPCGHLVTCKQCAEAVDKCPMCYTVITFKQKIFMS
# Dihydroorotate dehydrogenase (quinone), mitochondrial (Plasmodium falciparum (isolate 3D7)), sequence (Q08210 whole entry, looked up): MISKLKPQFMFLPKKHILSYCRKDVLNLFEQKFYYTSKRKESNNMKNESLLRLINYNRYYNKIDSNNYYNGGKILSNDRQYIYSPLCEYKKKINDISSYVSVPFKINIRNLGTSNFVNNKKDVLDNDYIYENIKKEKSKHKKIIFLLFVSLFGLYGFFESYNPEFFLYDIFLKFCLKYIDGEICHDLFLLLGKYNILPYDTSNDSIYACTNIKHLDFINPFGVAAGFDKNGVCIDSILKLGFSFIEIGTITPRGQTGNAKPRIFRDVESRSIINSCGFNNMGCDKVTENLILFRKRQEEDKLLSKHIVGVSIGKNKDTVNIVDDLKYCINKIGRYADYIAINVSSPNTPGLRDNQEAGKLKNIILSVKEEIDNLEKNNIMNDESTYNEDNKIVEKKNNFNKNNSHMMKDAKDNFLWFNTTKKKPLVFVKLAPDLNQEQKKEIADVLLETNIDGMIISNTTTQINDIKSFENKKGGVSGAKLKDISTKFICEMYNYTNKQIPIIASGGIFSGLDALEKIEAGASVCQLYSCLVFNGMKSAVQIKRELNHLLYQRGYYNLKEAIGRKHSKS
SMILES,z-score [1],z-score [2],z-score [3],z-score [4],z-score [5],z-score [6],z-score [7],z-score [8],z-score [9],z-score [10],z-score [11],z-score [12],z-score [13],composite z-score [14],z-score [15],z-score [16],z-score [17],z-score [18],z-score [19],composite z-score [20]
COC(=O)C1=CC(CCCO)=CC(c2ccc(CN3CCCC3)cc2)N(C)C=C1C(=O)OC (stereo not given),0.71,-0.0962,0.204,0.608,0.433,0.91,0.735 (inactive),0.173,-0.537,-0.632 (inactive),0.407,0.0335 (inactive),-0.381 (inactive),-1.58 (inactive),0.543 (inactive),0.326 (inactive),0.98 (inactive),1.32 (inactive),0.154,-0.153
COc1ccc(C(O)C2C=CC3C(=O)N(c4ccccc4)C(=O)C3N2Nc2ccccc2F)c2ccccc12 (stereo not given),0.23,-0.229,-0.737,-1.91,-1.61,-1.78,0.385 (inactive),-0.172,-0.754,0.473 (inactive),-1.83,-1.71 (inactive),-0.042 (inactive),-0.588 (inactive),1.15 (inactive),-0.0824 (inactive),-0.203 (inactive),-0.617 (inactive),0.0565,0.253
COC(=O)[C@@]1(Cc2ccc(F)cc2)[C@H]2c3cc(C(=O)N(C)C)n(CCF)c3C[C@H]2CN1C(=O)c1ccccc1,-0.063,-0.138,0.121,0.066,0.266,-0.0126,0.696 (inactive),-0.37,0.328,-0.957 (inactive),0.0085,0.0276 (inactive),-0.182 (inactive),-0.54 (inactive),0.7 (inactive),-0.5 (inactive),0.783 (inactive),0.459 (inactive),0.034,0.179
[N-]=[N+]=NCc1ccccc1[C@H]1OC(c2ccc(OCCCO)cc2)=N[C@@]1(Cc1ccccc1N=[N+]=[N-])C(=O)N1CCOCC1,-0.612,-0.182,-0.659,-2.69,-3.44,-1.26,-0.866 (inactive),-1.11,-2.14,-0.772 (inactive),-0.317,-0.783 (inactive),-2.46 (inactive),1.03 (inactive),0.438 (inactive),1.43 (inactive),-0.33 (inactive),-0.799 (inactive),-2.58,0.122
C#CCN(C(=O)OC(C)(C)C)[C@H](CO)c1ccccc1,-0.413,-0.24,-1.51,-0.404,-0.404,-1.16,0.0135 (inactive),0.136,-0.125,0.659 (inactive),0.739,-7.87 (inactive),-0.351 (inactive),-0.2 (inactive),-0.234 (inactive),-0.184 (inactive),0.47 (inactive),-0.652 (inactive),-0.336,-0.005
C=CCC(OC(C)=O)[C@@H]1[C@@H](N(Cc2cccc3ccccc23)C(=O)c2ccc(C)cc2)c2cc(OCCCO)ccc2N1C(=O)Cc1ccc2ccccc2c1 (stereo not given in full),0.396,1.05,1.55,0.83,0.986,3.54,0.598 (inactive),0.152,-0.984,0.433 (inactive),0.0546,-1.34 (inactive),0.802 (inactive),-2.08 (inactive),0.0642 (inactive),-1.31 (inactive),0.72 (inactive),1.28 (inactive),0.608,0.0264
O=C1O[C@H](c2ccccc2)[C@H](c2ccccc2)N2[C@H]1[C@@H](C(=O)N1CCN(c3ncccn3)CC1)[C@]1(C(=O)Nc3ccc(C#CC4(O)CCCCCC4)cc31)[C@H]2c1ccc(O)cc1,1.84,0.783,1.58,0.0827,-0.153,-0.553,-0.166 (inactive),-0.259,0.18,1.17 (inactive),0.596,-0.436 (inactive),0.776 (inactive),0.0991 (inactive),1.05 (inactive),1.82 (inactive),0.851 (inactive),1.31 (inactive),0.995,-0.0663
Cc1cccc([C@H]2C[C@H]3C(Br)=C[C@@]2(CO)C(=O)[C@]32CO2)c1,-0.602,0.0875,-0.729,-2.43,-0.551,-2.11,-0.0495 (inactive),-0.0551,-0.876,0.393 (inactive),0.888,-5.63 (inactive),-0.398 (inactive),-0.287 (inactive),0.343 (inactive),-0.169 (inactive),0.258 (inactive),0.294 (inactive),0.214,0.273
COC(=O)[C@@]1(Cc2ccccc2)[C@H]2c3cc(C(=O)N(C)C)n(Cc4nc5ccccc5[nH]4)c3C[C@H]2CN1C(=O)c1ccccc1,0.173,-0.232,0.858,-0.013,-0.191,-0.3,0.385 (inactive),-0.303,-0.701,0.0716 (inactive),1.17,-0.541 (inactive),-0.204 (inactive),-0.862 (inactive),0.92 (inactive),-0.706 (inactive),1.04 (inactive),0.0023 (inactive),-0.139,0.0747
COc1ccc(CCNC(=O)[C@@]2(c3ccc([N+](=O)[O-])cc3)CC(=O)N(C3CCCCC3)[C@@H]2c2ccc(CO)cc2I)cc1,0.507,0.969,-0.348,-2.41,-2.58,1.31,0.72 (inactive),-0.293,0.379,-1.11 (inactive),-1.29,0.633 (inactive),-0.949 (inactive),1.45 (inactive),0.14 (inactive),1.86 (inactive),0.359 (inactive),-0.0406 (inactive),-0.593,-0.16
CC(=O)NCCCC[C@@H]1NC(=O)[C@H]2C[C@@H](C(=O)O)[C@@H](c3cccc(OCCO)c3)N2C1=O,-0.103,-0.349,0.276,0.34,0.928,0.0103,-0.55 (inactive),-0.809,-0.401,0.354 (inactive),-0.7,-0.757 (inactive),0.441 (inactive),-0.969 (inactive),0.118 (inactive),-0.587 (inactive),-0.33 (inactive),0.0133 (inactive),-0.0778,-0.138
C=CCN1C(=O)[C@]2(O[C@H](CCO)[C@@H]([Si](C)(C)c3ccc(OC)cc3)[C@@H]2C)c2cc(N3C(=O)c4ccccc4Oc4ccccc43)ccc21,-3.65,0.139,-4.64,-2.73,-4.35,-2.08,-0.599 (inactive),-1.04,-2.15,-5.48 (inactive),-5.91,0.84 (inactive),-8.74 (active),1.11 (inactive),0.106 (inactive),4.06 (inactive),0.229 (inactive),-0.757 (inactive),-6.28,-0.138
C[C@H]1C2[C@H](Cc3ccccc3)NC(=O)[C@]23C(=O)N[C@@H](Cc2ccccc2)C(=O)N2CCC[C@H]2C(=O)NC/C=C/CC/C=C/C3[C@@H]2O[C@]12C (stereo not given in full),-0.168,1.18,-0.512,-0.132,-0.876,1.11,0.308 (inactive),0.0536,0.793,-0.0612 (inactive),-0.661,0.321 (inactive),-0.299 (inactive),-0.0587 (inactive),0.355 (inactive),-0.0615 (inactive),0.159 (inactive),-0.882 (inactive),-0.39,-0.0663
O=C1O[C@H](c2ccccc2)[C@H](c2ccccc2)N2[C@H]1[C@@H](C(=O)O)[C@]1(C(=O)Nc3ccc(C#CC4(O)CCCCCC4)cc31)[C@H]2c1ccccc1OCCO,0.631,0.0596,-0.0165,-3.38,-4.15,-2.61,-0.521 (inactive),-0.911,-0.681,0.95 (inactive),1.15,-1.72 (inactive),-0.65 (inactive),-2.25 (inactive),-0.645 (inactive),3.22 (inactive),0.703 (inactive),0.732 (inactive),0.305,-0.0666
CCCNC(=O)[C@@]1(Sc2ccc(C)cc2)CC(=O)N(Cc2cc(C(F)(F)F)cc(C(F)(F)F)c2)[C@@H]1c1ccc(CO)cc1,-0.259,1.2,-0.609,-0.254,-0.312,-0.537,0.196 (inactive),0.293,-0.765,0.149 (inactive),-0.258,-0.265 (inactive),0.905 (inactive),-0.756 (inactive),0.366 (inactive),-0.977 (inactive),0.484 (inactive),-0.0429 (inactive),0.18,-0.127
Cc1ccc(S[C@]2(C(=O)NCC(C)C)CC(=O)N(C(C)C)[C@@H]2c2ccc(CO)cc2I)cc1,1.97,0.508,0.867,-2.41,-2.03,0.978,0.953 (inactive),-0.94,-1.19,0.677 (inactive),-0.16,-2.09 (inactive),-1.52 (inactive),-0.332 (inactive),-0.288 (inactive),-0.91 (inactive),0.485 (inactive),-0.117 (inactive),-1.8,-0.128
O=C1C2C=CC(C(O)C3CCCCC3)N(Nc3ccccc3F)C2C(=O)N1c1ccccc1 (stereo not given),-0.112,0.1,-0.528,0.345,-0.925,-0.804,-0.865 (inactive),-0.224,-0.433,-0.852 (inactive),-1.87,-0.701 (inactive),-0.631 (inactive),-0.572 (inactive),0.931 (inactive),-0.375 (inactive),0.221 (inactive),-0.1 (inactive),-0.14,-0.235
C=CC[C@]1(C(N)=O)N=C(c2ccc(OCCCO)cc2)O[C@H]1c1ccccc1N=[N+]=[N-],0.772,0.46,1.49,-1.04,0.656,0.462,0.903 (inactive),-0.514,-0.747,-0.752 (inactive),0.021,-0.925 (inactive),-0.362 (inactive),0.315 (inactive),0.274 (inactive),1.32 (inactive),2.12 (inactive),2 (inactive),-0.733,0.217
